From PubChem BioAssay (NCI)
The panel holds about 83,000 compounds, 20% with a hit somewhere; the sample as a whole holds those more often.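 96-well plates, one dose, 48 hours. Percent growth reported; active if below 10.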 Unmarked numbers belong to inactive results. Active and inactive are the calls of the source.

Experiments:
Test in all cases: NCI-60 one-dose screen, 48 h (100 = growth as untreated, 0 = no growth, -100 = all killed)
[1] = system: DU-145 prostate; conditions: 10 µM
[2] = system: K-562 leukemia; conditions: 10 µM
[3] = system: MALME-3M melanoma; conditions: 10 µM
[4] = system: MDA-MB-231 breast; conditions: 10 µM
[5] = system: RXF 393 renal; conditions: 10 µM
[6] = system: SF-268 CNS; conditions: 10 µM
[7] = system: SF-295 CNS; conditions: 10 µM
[8] = system: SF-539 CNS; conditions: 10 µM
[9] = system: UACC-257 melanoma; conditions: 10 µM
[10] = system: M14 melanoma; conditions: 10 µM
[11] = system: HCT-15 colon; conditions: 10 µM
[12] = system: SNB-75 CNS; conditions: 10 µM
[13] = system: SNB-19 CNS; conditions: 10 µM
[14] = system: U251 CNS; conditions: 10 µM
[15] = system: PC-3 prostate; conditions: 10 µM
[16] = system: SK-MEL-5 melanoma; conditions: 10 µM
[17] = system: UACC-62 melanoma; conditions: 10 µM unless noted
[18] = system: LOX IMVI melanoma; conditions: 10 µM
[19] = system: SK-MEL-28 melanoma; conditions: 10 µM
[20] = system: HT29 colon; conditions: 10 µM

Compound | growth [1] | growth [2] | growth [3] [%] | growth [4] [%] | growth [5] | growth [6] [%] | growth [7] [%] | growth [8] | growth [9] [%] | growth [10] | growth [11] [%] | growth [12] [%] | growth [13] [%] | growth [14] | growth [15] [%] | growth [16] [%] | growth [17] [%] | growth [18] [%] | growth [19] [%] | growth [20] [%]
CC1Cc2ccccc2O1 (stereo not given) | 124% | 117% | 126 | 115 | 118% | 113 | 104 | 100% | 112 | 107% | 99.1 | 105 | 117 | 111% | 106 | 108 | 122 | 97.4 | 114 | 
CCOc1ccc(/C=N/N=C(N)N)cc1OCC | 117% | 98.7% | 113 | 108 | 111% | 96.2 | 95.9 | 99.8% | 89.7 | 99.3% | 97.6 |  |  | 103% | 94.1 | 98.5 | 93.1 | 101 | 92.4 | 89.5
COc1cc(C(=O)N/N=C/c2cccc([N+](=O)[O-])c2)cc(OC)c1OC | 87.4% | 35.8% | 40.1 | 65.1 | 60% | 73.6 | 48.2 | 66.2% | 76.3 | 29.9% | 52.1 | 29.5 | 69.7 | 55.6% | 67.5 | 19 | 50.5 | 50.2 | 62.1 | 
Cc1cc(=O)cc(C)n1-c1ccccc1 | 121% | 105% | 99.3 | 106 | 104% | 109 | 96.3 | 102% | 106 | 101% | 104 |  | 99.8 | 101% | 93.6 | 106 | 99 | 98.9 | 104 | 101
CCN1C(=O)/C(=C/C=C/N(C)c2ccccc2)SC1=S | 88.8% | 79.1% | 86.4 | 94.2 | 90.3% | 65.7 | 54.8 | 92.3% | 97.7 | 101% | 81.5 |  |  | 85.5% | 85.1 | 87.5 | 91.3 | 91.5 | 94.6 | 90.4
Oc1ccc(N=Nc2ccc(Br)cc2)c(O)c1 | -11.8% (active) | 6.18% (active) | 36.2 | 41.9 | -58.3% (active) | 30.8 | 15.4 | -18.6% (active) | 20.6 | -19.2% (active) | 21.2 |  | 38.5 | 16.8% | 17 | 11.1 | 39.4 | 51.9 | 51.2 | 93.5
COc1ccc(NC(=O)CCl)cc1 | 94.6% | 93.4% | 88.6 | 81.6 | 69.7% | 73.3 | 101 | 83.5% | 60.4 | 75.1% | 72.3 |  | 104 | 6.32% (active) | 74.6 | 65.3 | 83.1 |  | 97.2 | 67.3
O=C(c1ccccc1)C1CCC1 | 117% | 99.3% | 117 | 98.3 | 109% | 100 | 104 | 103% | 102 | 108% | 99.7 |  |  | 76.1% | 90.4 | 107 | 94 |  |  | 85.4
CC(C)=NNc1ccc([N+](=O)[O-])cc1[N+](=O)[O-] | 89.8% | 60.2% | 159 | 82.4 | 109% | 85.1 | 69.8 | 95.6% | 101 | 74.3% | 62.3 |  | 98.3 | 92.9% | 87.3 | 102 | 65.1 | 77.6 | 111 | 91.8
